CYP2C19 inhib: blockers of cytochrome P450 2C19 activity – biochemical, luminescence, ADME assay, primary screen | P33261 | CYP2C19 Supersomes, luciferin-H EGE luminescence, 30 min | inhibition, % at 5 µM | hit rate 21% among 96,000 | AID 778, 2007;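 active = CYP2C19 inhibition above a set limit at 5 µM in the primary screen, cut at about 50% in these data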;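 note: plate controls were negative control wells for no effect and 2.5 mM tranylcypromine positive control for full effect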
CYP2C9 inhib: blockers of cytochrome P450 2C9 activity – biochemical, luminescence, ADME assay, primary screen | inhibition, % at 5 µM | CYP2C9 Supersomes, luciferin-H conversion | hit rate 20% among 96,000 | P11712;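 active = blocking of liver enzyme CYP2C9 beyond about 50% at 5 µM, limit read from the data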
Target sequence (P11712 whole entry, looked up): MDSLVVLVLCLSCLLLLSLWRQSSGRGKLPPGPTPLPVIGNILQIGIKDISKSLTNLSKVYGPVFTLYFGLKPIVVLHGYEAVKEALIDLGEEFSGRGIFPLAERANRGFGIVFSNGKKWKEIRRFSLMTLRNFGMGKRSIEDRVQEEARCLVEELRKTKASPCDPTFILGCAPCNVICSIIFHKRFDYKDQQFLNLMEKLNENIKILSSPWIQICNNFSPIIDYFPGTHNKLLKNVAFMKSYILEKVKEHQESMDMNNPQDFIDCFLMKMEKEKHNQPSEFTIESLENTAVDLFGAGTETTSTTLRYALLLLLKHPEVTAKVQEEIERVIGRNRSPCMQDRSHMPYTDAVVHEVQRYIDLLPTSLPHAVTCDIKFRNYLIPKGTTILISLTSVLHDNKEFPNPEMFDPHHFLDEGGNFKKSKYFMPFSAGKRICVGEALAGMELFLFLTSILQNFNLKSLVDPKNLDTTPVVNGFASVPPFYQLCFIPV
CYP2C9 activ: human CYP2C9 activators, primary screen, biochemical, luminescence. Cytochrome P450 2C9 (Homo sapiens), P11712. recombinant CYP2C9, luciferin-H conversion; stronger effect = higher value; factor 1 = untreated enzyme, 0 = blocked. activation factor at 5 µM. hit rate 1.4% among 96,000;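 active = activation factor of 2 or more for CYP2C9 at a 5 µM dose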;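 note: 0 = sulfaphenazole-blocked wells and 1 = vehicle-only wells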
E-sel TNF inh: E-selectin induction blockers in HUVEC – imaging, immunofluorescence, high content, primary screen; hit rate 0.71% among 120,000; inhibition, % at 2 µM; HUVEC TNFa-induced E-selectin immunofluorescence;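 active = inhibition above the batch mean plus 3 SD, and confirmed as a hit on visual image review, cut at about 43% in these data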;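 note: 0% = TNF-stimulated DMSO wells and 100% = unstimulated control wells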
CYP2C19 activ: human CYP2C19 activators, primary screen, biochemical, luminescence. recombinant CYP2C19, luciferin-H EGE luminescence; stronger effect = higher value; 0 = fully inhibited enzyme, 1 = untreated enzyme. 96,000 tested, under 10 active. activation factor at 5 µM. AID 1025, 2008. Cytochrome P450 2C19 (Homo sapiens), P33261;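 active = activation factor of at least 2 at 5 µM in the primary screen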;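 note: 0 = wells with 2.5 mM tranylcypromine and 1 = vehicle-only wells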
F-actin modifier: modifiers of F-actin cytoskeleton organization, primary screen, imaging, HUVEC, phalloidin staining, high-content imaging | hit rate 0.18% among 91,000 | inhibition, % at 2 µM | AID 836, 2007 | HUVEC TNFa F-actin phalloidin imaging;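 active = inhibition above the batch mean plus 3 SD and confirmed as a hit by visual image inspection, cut at about 30% in these data, passing the limit was not always enough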
Numbers without * were called inactive; x = not tested or not shown. An excerpt weighted towards active compounds, which were near 22% of everything screened.

SMILES	CYP2C19 inhib	CYP2C9 inhib	CYP2C9 activ	E-sel TNF inh	CYP2C19 activ	F-actin modifier
CC(CCc1ccccc1)NC(=O)CN1CCc2ccccc2C1 (configuration not stated)	x	x	x	-34	x	x
COc1cccc(NC(=O)CSc2nc3ccccc3cc2Cc2ccccc2)c1	94*	68*	0.3	-8	0.1	-8
CCCn1c(N)c(C(=O)CSc2nc3ccccc3n2CCC#N)c(=O)n(C)c1=O	-2	2	1	27	1	22
c1ccc2[nH]c(CSc3ncnc4c3oc3ccccc34)nc2c1	69*	97*	0	11	0.3	-9
Cc1ccc2nc(-c3ccc(N4C(=O)CC(N5CCC(C(N)=O)CC5)C4=O)cc3)sc2c1 (configuration not stated)	x	x	x	-20	x	x
COc1ccc(Cl)cc1-n1c(=S)sc2c(=O)[nH]c(SCC(=O)NCC3CCCO3)nc21 (configuration not stated)	3	53*	0.5	x	1	11
Cc1nc2ccccc2n1CC(O)Cn1c(C(F)(F)F)nc2ccccc21 (configuration not stated)	33	72*	0.3	x	0.7	-19
CN(C)c1cccc(NC(=O)Cc2ccc(F)cc2)c1	98*	62*	0.4	x	0	-1
COc1ccc(C2(C(=O)NCCCN(C)C)CCOCC2)cc1	-30	-6	1.1	x	1.3	0
CCc1cccc(CC)c1NC(=S)NCCc1c(C)[nH]c2ccc(C)cc12	x	x	x	-19	x	x
Cc1cccc(Nc2nc(N)nc(CN3CCN(c4ccccc4)CC3)n2)c1	53*	67*	0.3	-18	0.5	-22
Cn1c(=O)c(C(=O)CN2CCOCC2)c(N)n(Cc2ccccc2)c1=O	-6	-10	1.1	-9	1.1	-1
Cc1ccc(C)c(-n2ccnc2SCC(=O)O)c1	4	59*	0.4	33	1	-2
CCOc1ccc(C)cc1-n1nc2ccccc2n1	12	41	0.6	51*	0.9	7
Cc1ccc(SCC(=O)Nc2ccc(-c3nc4ccccc4[nH]3)cc2)cc1	x	x	x	-19	x	x
CCN(CC)S(=O)(=O)c1cccc(C(=O)Nc2cc(C)cc(C)c2)c1	41	40	0.6	x	0.6	15
COc1ccccc1C1C2C(=O)N(c3ccccc3)C(=O)C2ON1c1ccccc1 (configuration not stated)	77*	86*	0.1	x	0.2	-11
COc1ccc(C2OC(=O)CC2C(=O)NCc2ccc(C)cc2)cc1OC (configuration not stated)	x	x	x	0	x	x
Cc1ccc2c(c1)OC(=O)CC2c1ccccc1 (configuration not stated)	68*	47	0.5	4	0.3	3
COCCNCCCCSc1ccc(Cl)cc1	x	x	x	-15	x	x
C=CCc1ccc(OCCOc2cccc3ccc(C)nc23)c(OC)c1	36	-107	2.1*	12	0.6	-11
COc1ccc(C(C(=O)NC2CCCC2)N(Cc2ccc(F)cc2)C(=O)c2ccn[nH]2)cc1OC (configuration not stated)	33	0	1	-9	0.7	16
Cc1ccc(N2CCN(C(=O)c3ccccc3)CC2)c(C)c1	96*	76*	0.2	13	0	-4
CCOP(=O)(c1ccc(N(C)C)cc1)C(O)c1ccccc1 (configuration not stated)	34	4	1	2	0.7	5
CC(=O)NC1(C2CCCCC2=O)CCCCC1 (configuration not stated)	20	11	0.9	-1	0.8	17
SMILES	CYP2C19 inhib	CYP2C9 inhib	CYP2C9 activ	E-sel TNF inh	CYP2C19 activ	F-actin modifier
O=C(Nc1cc(C(F)(F)F)ccc1N1CCOCC1)C1Cc2ccccc2CN1C(=O)c1ccco1 (configuration not stated)	90*	96*	0	12	0.1	4
CCOc1ccc(CN(C(=O)c2oc3cc(C)ccc3c2C)C2CCS(=O)(=O)C2)cc1 (configuration not stated)	73*	87*	0.1	-2	0.3	-12
CC(C)(C)C(=O)NC(=S)Nc1cc(C(F)(F)F)ccc1N1CCOCC1	96*	94*	0.1	-4	0	6
COc1ccc(NC(=S)NC(NC(=O)c2ccc(Cl)cc2Cl)C(Cl)(Cl)Cl)c([N+](=O)[O-])c1 (configuration not stated)	96*	98*	0	1	0	-24
Cc1c(C(=O)Nc2ccncc2)oc2c1C(=O)CC(C)(C)C2	99*	94*	0.1	-1	0	-7
COc1ccc(C2=NN(C(=O)c3cccc([N+](=O)[O-])c3)C(c3cccc([N+](=O)[O-])c3)C2)cc1 (configuration not stated)	8	44	0.6	1	0.9	-5

Source: PubChem BioAssay
